This is an account of results in paper PMC11062922 (Nature Chemical Biology, 2023).

Read-outs that look alike come from different tables or passages of the source.

What all share (parameters): species or system human, MV4-11 + K-562 + COLO205 + SK-N-BE2 + OVCAR-8
For one experiment, the system named is MAPK11. Particulars: read-out: apparent Kd, n = 1.
In the next experiment the test system is MAPK14. The following applies: read-out: apparent Kd, n = 1.
A further experiment relates to MAP2K1. Particulars: read-out: apparent Kd, n = 1.
The subject of another experiment is PIK3C2A. Particulars: read-out: apparent Kd; compound concentrations:100 nM and 1000 nM (sheet 'Samples'); n = 1.
The test system of another experiment is PIK3C3. Particulars: read-out: apparent Kd; compound concentrations:100 nM and 1000 nM (sheet 'Samples'); n = 1.
A further experiment relates to PIM2. Particulars: read-out: apparent Kd; compound concentrations:100 nM and 1000 nM (sheet 'Samples'); n = 1.
The next experiment relates to RIOK2. Particulars: read-out: apparent Kd; compound concentrations:100 nM and 1000 nM (sheet 'Samples'); n = 1.
For the next experiment, the system named is LIMK1. The following applies: read-out: apparent Kd; compound concentrations: 100 nM and 1000 nM (sheet 'Samples'), CATDS: 0.71485033586555802; n = 1.
For a further experiment, the system named is LIMK2. The following applies: read-out: apparent Kd; compound concentrations: 100 nM and 1000 nM (sheet 'Samples'), CATDS: 0.38445187661018698; n = 1.
The next experiment concerns MAPK8. Particulars: read-out: apparent Kd; compound concentrations:100 nM and 1000 nM (sheet 'Samples'); n = 1.
For another experiment, the system named is MAPK9. The following applies: read-out: apparent Kd; compound concentrations:100 nM and 1000 nM (sheet 'Samples'); n = 1.
Another experiment deals with MAPKAPK2. The following applies: read-out: apparent Kd; compound concentrations:100 nM and 1000 nM (sheet 'Samples'); n = 1.
For the next experiment, the system named is NLK. The following applies: read-out: apparent Kd; compound concentrations:100 nM and 1000 nM (sheet 'Samples'); n = 1.
In another experiment the test system is PIP4K2C. Particulars: read-out: apparent Kd; compound concentrations:100 nM and 1000 nM (sheet 'Samples'); n = 1.
Another experiment relates to MAP3K1. Particulars: read-out: apparent Kd; compound concentrations: 100 nM and 1000 nM (sheet 'Samples'), CATDS: 0.38790530075406598; n = 1.
For another experiment, the system named is PLK1. The following applies: read-out: apparent Kd; compound concentrations: 100 nM and 1000 nM (sheet 'Samples'), CATDS: 0.48589470973507998; n = 1.
The next experiment deals with SLK. The following applies: read-out: apparent Kd; compound concentrations: 100 nM and 1000 nM (sheet 'Samples'), CATDS: 0.160364449090587; n = 1.
The test system of a further experiment is STK10. The following applies: read-out: apparent Kd; compound concentrations: 100 nM and 1000 nM (sheet 'Samples'), CATDS: 0.19500034290566101; n = 1.
A further experiment relates to MAPK10. The following applies: read-out: apparent Kd; compound concentrations:100 nM and 1000 nM (sheet 'Samples'); n = 1.
The subject of the next experiment is MAP3K6. The following applies: read-out: apparent Kd; compound concentrations: 100 nM and 1000 nM (sheet 'Samples'), CATDS: 0.469017197153689; n = 1.
In another experiment the test system is MAP2K2. The following applies: read-out: apparent Kd; compound concentrations:100 nM and 1000 nM (sheet 'Samples'); n = 1.
The next experiment deals with NQO1. Particulars: read-out: apparent Kd; compound concentrations:100 nM and 1000 nM (sheet 'Samples'); n = 1.
The next experiment has as its system PIK3CB. Particulars: read-out: apparent Kd; compound concentrations:100 nM and 1000 nM (sheet 'Samples'); n = 1.
In another experiment the test system is PIK3CD. The following applies: read-out: apparent Kd; compound concentrations: 100 nM and 1000 nM (sheet 'Samples'), CATDS: 0.441724722045092; n = 1.
The subject of another experiment is RET. The following applies: read-out: apparent Kd; compound concentrations: 100 nM and 1000 nM (sheet 'Samples'), CATDS: 0.41481657466373201; n = 1.
The mark [1] stands for this setting: compound concentrations:100 nM and 1000 nM (sheet 'Samples').

As to `Nc1c(C(=O)c2cccc(C#CCO)c2)cnn1-c1ccc(F)cc1` [RO1153836-000], the potency estimated from few doses in the experiment on MAPK11 (compound concentrations: 100 nM and 1000 nM (sheet 'Samples'), CATDS: 1) is 591 nM.
Regarding `Cl.Nc1c(C(=O)c2cccc(-c3cccnc3)c2)cnn1-c1ccc(F)cc1F` [RO1164194-001], the potency estimated from few doses in the experiment with MAPK11 (compound concentrations: 100 nM and 1000 nM (sheet 'Samples'), CATDS: 0.82795584306013303) is 112 nM; in the experiment on MAPK14 (compound concentrations: 100 nM and 1000 nM (sheet 'Samples'), CATDS: 0.35813974934326798), 968 nM.
Consider `O=C1NC(=O)C(c2ccc(Cl)cc2)=C1Nc1cccc(Cl)c1` [SB-317651], for which the potency estimated from few doses in the experiment with MAP2K1 (setting [1]) is 1860 nM; in the experiment on PIK3C2A, 2450 nM; with PIK3C3, 1570 nM; with PIM2, 1320 nM; with RIOK2, 1500 nM.
Consider `CCCCN(Cc1ccccc1)C(=O)c1ccc(S(=O)(=O)Nc2ccccc2)cc1` [TH257], for which the potency estimated from few doses is 578 nM with LIMK1 and 2320 nM in the experiment on LIMK2.
As for `Cl.Cn1c(=O)c(Oc2ccc(F)cc2F)cc2cnc(N[C@H]3CC[C@H](O)CC3)nc21` [RO3305413-001], the potency estimated from few doses in the experiment on MAPK11 (setting [1]) is 806 nM; in the experiment with MAPK14 (setting [1]), 5.68 nM; in the experiment on MAPK8, 75.9 nM; in the experiment on MAPK9, 26.4 nM; with MAPKAPK2, 4.66 nM; in the experiment on NLK, 199 nM. Further, the potency estimated from few doses with PIP4K2C was 791 nM.
Take `C[C@@H](Oc1cc(-n2cnc3cc(-c4ccnc(NCCS(C)(=O)=O)c4)ccc32)sc1C(N)=O)c1ccccc1Cl` [GSK907232A]: the potency estimated from few doses is 80.6 nM with MAP3K1, 53.6 nM with PLK1, 1330 nM in the experiment with SLK and 534 nM in the experiment with STK10.
`N#CCn1c(=O)c(Oc2ccc(F)cc2F)cc2cnc(NC3CCOCC3)nc21` [RO5040027-000]: the potency estimated from few doses with MAPK10 was 45.1 nM; with MAPK11 (setting [1]) it was 146 nM; with MAPK14 (setting [1]) it was 3.79 nM; in the experiment with MAPK8, 523 nM; with MAPK9, 146 nM; in the experiment with MAPKAPK2 it was 3.65 nM.
Turning to `Cl.Nc1c(C(=O)c2cccc(-c3ccncc3)c2)cnn1-c1ccc(F)cc1` [RO1165037-001], the potency estimated from few doses is 1810 nM with MAP3K6; 1390 nM with MAPK11 (compound concentrations: 100 nM and 1000 nM (sheet 'Samples'), CATDS: 0.53536571927793597).
Regarding `Cc1c(Cn2c(C)nn3c(=O)cc(N4CCOC(C)C4)nc23)cccc1C(F)(F)F` (stereo not shown) [GSK2344444A], the potency estimated from few doses in the experiment with MAP2K1 (setting [1]) is 2250 nM; in the experiment with MAP2K2 it was 1810 nM; with NQO1, 1560 nM; in the experiment on PIK3CB, 13.4 nM; with PIK3CD, 20 nM.
As to `Cc1ccc(NC(=O)c2ccnc(N3CCCCC3)c2)cc1-c1ccc(C(=O)NCC2CC2)cc1` [GW775610X], the potency estimated from few doses is 309 nM with MAPK11 (setting [1]), 199 nM with MAPK14 (setting [1]) and 107 nM in the experiment on MAPKAPK2.
As for `COc1cc2c(Nc3cccc(NC(=O)c4ccccc4)c3)ncnc2cc1OCCCN1CCOCC1` [GSK223810A], the potency estimated from few doses in the experiment with MAP2K1 (compound concentrations: 100 nM and 1000 nM (sheet 'Samples'), CATDS: 0.27931983910668101) is 2310 nM; in the experiment on MAPK11 (compound concentrations: 100 nM and 1000 nM (sheet 'Samples'), CATDS: 0.33231746948784902), 1550 nM; with RET, 1030 nM.
As for `CCOc1cc(N2CCC(O)CC2)ccc1Nc1ncc2c(n1)N(C)c1ccccc1C(=O)N2C` [XMD8-92], the potency estimated from few doses with MAP2K1 (setting [1]) is 1780 nM.
On to `CN(C)CC#Cc1cccc(C(=O)c2cnn(-c3ccc(F)cc3)c2N)c1.Cl` [RO1154641-001], for which the potency estimated from few doses was 758 nM in the experiment on MAPK11 (compound concentrations: 100 nM and 1000 nM (sheet 'Samples'), CATDS: 0.57557980724534297); 1300 nM in the experiment on MAPK14 (compound concentrations: 100 nM and 1000 nM (sheet 'Samples'), CATDS: 0.44196522207196598).
